# Measurements: PubChem BioAssay
# For some assays here: Entries with a potency or affinity are not part of this list. Active and inactive are the calls of the source.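 How the source made its calls, unless noted: active means at least 20% inhibition of 6-phosphogluconate dehydrogenase activity; inactive means the rest.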
# Columns and labels:
# [1] = target: 6-phosphogluconate dehydrogenase, decarboxylating (Homo sapiens) (UniProt P52209); assay: 6PGD enzyme inhibitors, primary screen, biochemical, human, recombinant enzyme, NADPH absorbance (AID 1159550); conditions: recombinant 6PGD, NADPH absorbance 341 nm; at 10 µM; stronger effect = higher value
# Chain of 6-phosphogluconate dehydrogenase, decarboxylating (Homo sapiens) (P52209 whole entry, looked up): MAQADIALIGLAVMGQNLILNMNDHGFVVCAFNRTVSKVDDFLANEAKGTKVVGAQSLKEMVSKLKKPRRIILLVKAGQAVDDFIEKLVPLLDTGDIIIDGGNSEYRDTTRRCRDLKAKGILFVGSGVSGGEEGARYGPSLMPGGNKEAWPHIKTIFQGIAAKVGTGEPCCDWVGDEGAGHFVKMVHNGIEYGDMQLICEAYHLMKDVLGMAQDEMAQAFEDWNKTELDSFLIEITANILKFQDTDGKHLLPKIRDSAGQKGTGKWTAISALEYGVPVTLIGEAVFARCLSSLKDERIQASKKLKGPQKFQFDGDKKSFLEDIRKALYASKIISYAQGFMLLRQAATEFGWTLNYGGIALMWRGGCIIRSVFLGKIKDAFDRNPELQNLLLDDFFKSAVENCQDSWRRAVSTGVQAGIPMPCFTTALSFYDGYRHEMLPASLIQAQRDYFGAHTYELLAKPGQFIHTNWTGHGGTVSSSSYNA
# [2] = differential killing of epithelial or mesenchymal cells, primary screen, imaging, PC-3E GFP, TEM4-18 mCherry, co-culture (AID 1345086;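 active means compounds killing one labelled cell type while sparing the other, by normalised counts and ratio limits, not self-fluorescent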;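 on all read-outs here: cells exposed to compound for 72 h before imaging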;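 on red/green cell ratio (normalised): normalised mesenchymal count divided by normalised epithelial count so high means epithelial killing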); conditions: imaging cell counts, at 1 µM; for red/green cell ratio (normalised): actives lie on both sides
# [3] = test system: Aerobactin synthetase IucA (Klebsiella pneumoniae hvKP1); assay: Biochemical IucA enzyme inhibition primary screen of the Spectrum library (AID 1346200; call rule not given here;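 further: 100% = wells without compound and 0% = wells lacking enzyme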); conditions: malachite green pyrophosphate, A620, at 8 µM, stronger effect = lower value
# [4] = target: Mitogen-activated protein kinase 7 (Homo sapiens) (UniProt Q13164); assay: ERK5 transactivation activators in reporter cells, primary screen, cell-based, HTS (AID 1508626;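 active means luciferase signal above three times the same-plate solvent-only control wells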;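 further: luciferase driven by Gal4-ERK5 fusion binding five Gal4 sites before minimal TATA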); conditions: HeLa Gal4-ERK5 transactivation, 18 h, at 5 µM, stronger effect = higher value
# Chain of Mitogen-activated protein kinase 7 (Homo sapiens) (Q13164 whole entry, looked up, the tested form may be a part): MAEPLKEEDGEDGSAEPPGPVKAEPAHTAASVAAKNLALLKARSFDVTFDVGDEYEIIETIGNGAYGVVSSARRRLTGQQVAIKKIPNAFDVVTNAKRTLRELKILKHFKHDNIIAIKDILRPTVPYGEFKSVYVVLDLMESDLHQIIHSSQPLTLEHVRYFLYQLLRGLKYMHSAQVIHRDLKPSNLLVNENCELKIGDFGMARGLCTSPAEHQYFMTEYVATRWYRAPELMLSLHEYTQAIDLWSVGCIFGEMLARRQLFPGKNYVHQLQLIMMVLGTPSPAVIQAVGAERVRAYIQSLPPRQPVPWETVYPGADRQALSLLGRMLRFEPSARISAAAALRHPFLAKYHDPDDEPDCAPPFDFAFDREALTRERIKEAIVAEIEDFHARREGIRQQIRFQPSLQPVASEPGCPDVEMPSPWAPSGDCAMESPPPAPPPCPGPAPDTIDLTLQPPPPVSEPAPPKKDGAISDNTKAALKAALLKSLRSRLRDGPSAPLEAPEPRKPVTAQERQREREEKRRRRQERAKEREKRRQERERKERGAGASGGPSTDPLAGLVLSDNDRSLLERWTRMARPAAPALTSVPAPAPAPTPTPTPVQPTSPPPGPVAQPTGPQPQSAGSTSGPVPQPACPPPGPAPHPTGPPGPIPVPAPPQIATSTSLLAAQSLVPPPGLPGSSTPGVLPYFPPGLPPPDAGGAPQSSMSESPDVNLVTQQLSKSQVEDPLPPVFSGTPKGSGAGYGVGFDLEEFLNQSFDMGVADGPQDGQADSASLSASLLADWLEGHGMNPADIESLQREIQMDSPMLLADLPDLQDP
# [5] = polyglutamine-triggered caspase-3 activation inhibitors, cell-based (AID 1583); conditions: polyglutamine-induced caspase-3 activation, cell assay; stronger effect = higher value;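 tested at 10 µM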
# [6] = suppressors of polyQ aggregation in yeast, 75Q-TubU reporter (AID 1593); conditions: Yeast 75Q polyglutamine aggregation reporter
# [7] = rescue of polyQ-huntingtin neuronal dysfunction in worms, whole organism, C. elegans mechanosensory neurons, N-terminal huntingtin (AID 1599); conditions: touch response, stronger effect = higher value
# [8] = inhibitors of mitochondrial cytochrome c release, biochemical, purified mitochondria (AID 1603); conditions: stronger effect = lower value;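 further: mouse liver mitochondria challenged with calcium chloride; signal normalized to the plate average as 100%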
# [9] = inhibitors of polyQ protein aggregation (AID 1604); conditions: polyglutamine-induced protein aggregation inhibition assay; stronger effect = higher value; tested at 2.5 µM
# [10] = enhancers of glutamate uptake in motor neurons, MN-1 cell line (AID 1612); conditions: MN-1 motor neuron cells, stronger effect = higher value;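 further: tested at 1 µM final; 0% = mean of DMSO vehicle wells on each plate; positive means more glutamate uptake than control and negative means less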
# [11] = reducers of polyQ inclusions in PC12 cells, cell-based, NGF-treated PC12, GFPQ80 (AID 1614); conditions: PC12 NGF-treated GFP-polyQ80 inclusion reduction;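 further: lower means fewer inclusions and 0 means no inclusions at all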
# [12] = suppressors of polyglutamine aggregation in yeast, 75Q-TubH (AID 1616); conditions: S. cerevisiae 75Q-TubH polyglutamine aggregation suppression; stronger effect = higher value
# [13] = counts scaled to control wells, 1 = unselective
# [14] = measured here: epithelial PC-3E GFP cell survival
# [15] = measured here: mesenchymal TEM4-18 mCherry cell survival
compound,measurement,setting,value
COc1cccc(C=O)c1OC,inhibition,[1],7.48% (inactive)
same,red/green cell ratio (normalised),[2]; [13],1.04 (inactive)
same,normalised cell number,[2]; [14],0.98
same,normalised cell number,[2]; [15],1.02
same,activity remaining,[3],93.4% (inactive)
same,luciferase signal,[4],60 AU (inactive)
N#C/C(=C\c1cccc(O)c1)C(=O)O,inhibition,[5],16.4%
same,score,[6],1.48
same,rescue above control,[7],-1.13
same,cytochrome c release ratio,[8],2.28
same,inhibition of aggregation,[9],58.6%
same,glutamate uptake change,[10],-1.74%
same,inclusion score,[11],2
same,aggregation suppression score,[12],1.54
same,inhibition,[1],11.3% (inactive)
same,red/green cell ratio (normalised),[2],0.88 (inactive)
same,normalised cell number,[2]; [14],1.09
same,normalised cell number,[2]; [15],0.96
same,activity remaining,[3],104% (inactive)
same,luciferase signal,[4],128 AU (inactive)
NCC(=O)c1ccccc1,inhibition,[1],-6.79% (inactive)
same,red/green cell ratio (normalised),[2],0.98 (inactive)
same,normalised cell number,[2]; [14],1.03
same,normalised cell number,[2]; [15],1.02
same,activity remaining,[3],114% (inactive)
same,luciferase signal,[4],56 AU (inactive)
CC(=O)Oc1ccc(/C=C/c2cc(OC(C)=O)cc(OC(C)=O)c2)cc1,inhibition,[1],-2.26% (inactive)
same,red/green cell ratio (normalised),[2],1.01 (inactive)
same,normalised cell number,[2]; [14],0.98
same,normalised cell number,[2]; [15],1
same,activity remaining,[3],103% (inactive)
same,luciferase signal,[4],20 AU (inactive)
CC1(C)C2CC(=O)[C@]3(C)C(CC[C@@]4(C)[C@H](c5ccoc5)OC(=O)C5OC543)[C@@]2(C)[C@@H](O)C[C@H]1O (some centres not stated),inhibition,[1],-2.4% (inactive)
same,red/green cell ratio (normalised),[2],1.04 (inactive)
same,normalised cell number,[2]; [14],0.78
same,normalised cell number,[2]; [15],0.8
same,activity remaining,[3],107% (inactive)
same,luciferase signal,[4],80 AU (inactive)
CN1CCCCC1c1ccc(-c2cccnc2)nc1 (configuration not stated),inhibition,[1],-0.658% (inactive)
same,red/green cell ratio (normalised),[2]; [13],1.09 (inactive)
same,normalised cell number,[2]; [14],0.96
same,normalised cell number,[2]; [15],1.04
same,activity remaining,[3],113% (inactive)
same,luciferase signal,[4],52 AU (inactive)
CC[C@@]1(O)C[C@H](O)c2c(cc3c(c2O)C(=O)c2c(O)ccc(O)c2C3=O)[C@H]1C(=O)OC,inhibition,[1],10.8% (inactive)
same,red/green cell ratio (normalised),[2],0.85 (inactive)
same,normalised cell number,[2]; [14],0.96
same,normalised cell number,[2]; [15],0.82
same,activity remaining,[3],112% (inactive)
same,luciferase signal,[4],52 AU (inactive)
CC(C)CCCC1(C)C=Cc2c(O)c3c(c(CCC(C)C)c2O1)OC12C(CC4CC1C(C)(C)OC2(CCC(C)C(=O)O)C4O)C3=O (configuration not stated),inhibition,[1],0.442% (inactive)
same,red/green cell ratio (normalised),[2],0.9 (inactive)
same,normalised cell number,[2]; [14],0.98
same,normalised cell number,[2]; [15],0.88
same,activity remaining,[3],98% (inactive)
same,luciferase signal,[4],76 AU (inactive)
O=[N+]([O-])c1ccc(O)c([N+](=O)[O-])c1,inhibition,[1],-2.82% (inactive)
same,red/green cell ratio (normalised),[2],0.86 (inactive)
same,normalised cell number,[2]; [14],1.08
same,normalised cell number,[2]; [15],0.93
same,activity remaining,[3],110% (inactive)
same,luciferase signal,[4],44 AU (inactive)
COc1cc([C@@H]2c3cc4c(c(O)c3C[C@H]3COC(=O)[C@@H]32)OCO4)cc(OC)c1OC,inhibition,[1],-17.8% (inactive)
same,red/green cell ratio (normalised),[2],0.83 (inactive)
same,normalised cell number,[2]; [14],0.2
same,normalised cell number,[2]; [15],0.16
same,activity remaining,[3],116% (inactive)
same,luciferase signal,[4],16 AU (inactive)
O=c1cccc2n1CC1CC2CN2CCCC[C@@H]12 (some centres not stated),inhibition,[1],1.69% (inactive)
same,red/green cell ratio (normalised),[2]; [13],1.02 (inactive)
same,normalised cell number,[2]; [14],0.92
same,normalised cell number,[2]; [15],0.94
same,activity remaining,[3],116% (inactive)
same,luciferase signal,[4],56 AU (inactive)
CC(C)(C#N)O[C@@H]1O[C@H](CO)[C@@H](O)[C@H](O)[C@H]1O,inhibition,[1],5.98% (inactive)
same,red/green cell ratio (normalised),[2],0.8 (inactive)
same,normalised cell number,[2]; [14],0.84
same,normalised cell number,[2]; [15],0.67
same,activity remaining,[3],94.3% (inactive)
same,luciferase signal,[4],92 AU (inactive)
COc1cc2occc2c2oc(=O)ccc12,inhibition,[1],11.9% (inactive)
same,red/green cell ratio (normalised),[2],1.13 (inactive)
same,normalised cell number,[2]; [14],1
same,normalised cell number,[2]; [15],1.14
same,activity remaining,[3],121% (inactive)
same,luciferase signal,[4],84 AU (inactive)
C=C(C)c1cc2cc(C(C)=O)c(O)cc2o1,inhibition,[1],13.2% (inactive)
same,red/green cell ratio (normalised),[2],0.8 (inactive)
same,normalised cell number,[2]; [14],1.14
same,normalised cell number,[2]; [15],0.92
same,activity remaining,[3],104% (inactive)
same,luciferase signal,[4],64 AU (inactive)
COC(=O)NC(=S)Nc1ccccc1NC(=S)NC(=O)OC,inhibition,[1],-13.9% (inactive)
same,red/green cell ratio (normalised),[2],0.85 (inactive)
same,normalised cell number,[2]; [14],1.16
same,normalised cell number,[2]; [15],0.98
same,activity remaining,[3],110% (inactive)
same,luciferase signal,[4],8 AU (inactive)
O=C1C=C2C(=CCOC2O)O1 (configuration not stated),inhibition,[5],71.1%
same,score,[6],1.15
same,rescue above control,[7],-6.1
same,cytochrome c release ratio,[8],0.78
same,inhibition of aggregation,[9],0%
same,glutamate uptake change,[10],-4.18%
same,aggregation suppression score,[12],0.84
same,inhibition,[1],4.22% (inactive)
same,red/green cell ratio (normalised),[2],0.44 (inactive)
same,normalised cell number,[2]; [14],0.14
same,normalised cell number,[2]; [15],0.06
same,activity remaining,[3],124% (inactive)
same,luciferase signal,[4],3170 AU (active)
CNC(=O)N(C)c1nnc(C(C)(C)C)s1,inhibition,[1],-12.3% (inactive)
same,activity remaining,[3],98% (inactive)
CC1C[C@H]2CC(=O)[C@H]3CCCN4CCC[C@H]2[C@]34C1 (some centres not stated),inhibition,[1],-1.6% (inactive)
same,activity remaining,[3],91.3% (inactive)
COc1cc2c(c(OC)c1OC)-c1ccc(O)c(=O)cc1[C@@H](NC(C)=O)CC2,inhibition,[1],7.64% (inactive)
same,activity remaining,[3],120% (inactive)
CNc1ccccc1C(=O)O,inhibition,[1],18.3% (inactive)
same,red/green cell ratio (normalised),[2],0.85 (inactive)
same,normalised cell number,[2]; [14],1.13
same,normalised cell number,[2]; [15],0.95
same,luciferase signal,[4],76 AU (inactive)
